This is one part of a sample in which hits are shown more often than they occur.
SF-1 inh = inhibitors of human SF-1, primary screen, cell-based, CHO-K1, Gal4-SF-1 LBD, luciferase luminescence. Steroidogenic factor 1 (Homo sapiens), Q13285. CHO-K1 Gal4-SF-1 LBD luciferase reporter. inhibition, % at 10 µM. 0.55% of 65,000 active. AID 525, 2006;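 active = inhibition above the mean inhibition of all tested compounds plus 3 SD, cut at about 48% in these data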;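 also: 0% = SF-1 transfected cells with DMSO and 100% = mock-transfected cells lacking SF-1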
Target sequence (Q13285 whole entry, looked up, the tested form may be a part): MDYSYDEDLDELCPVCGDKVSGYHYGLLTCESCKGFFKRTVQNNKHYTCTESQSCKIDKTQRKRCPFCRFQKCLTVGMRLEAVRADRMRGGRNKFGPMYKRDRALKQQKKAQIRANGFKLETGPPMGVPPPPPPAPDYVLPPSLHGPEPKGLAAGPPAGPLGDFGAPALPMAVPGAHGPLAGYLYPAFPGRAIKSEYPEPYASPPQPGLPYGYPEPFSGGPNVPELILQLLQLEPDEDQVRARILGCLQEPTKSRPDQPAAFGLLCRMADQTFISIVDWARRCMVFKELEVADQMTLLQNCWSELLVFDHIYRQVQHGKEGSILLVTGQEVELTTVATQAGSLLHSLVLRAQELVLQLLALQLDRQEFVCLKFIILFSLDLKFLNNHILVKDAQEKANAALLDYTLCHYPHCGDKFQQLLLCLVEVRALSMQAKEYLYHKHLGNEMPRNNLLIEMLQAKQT
* hit, by the source's call.

What do the screens show for `O=C(CCN1C(=O)c2ccccc2C1=O)OCn1nnc2ccccc2c1=O`?
SF-1 inh: 4

What do the screens show for `Cc1ccc(NC(=O)c2ocnc2C)cc1Cl`?
SF-1 inh: -72

How did CCN(Cc1cc2cc(OC)ccc2[nH]c1=O)C(=O)Cc1ccc(OC)cc1 do in these assays?
SF-1 inh: 10

How did c1ccc(-c2nc(NCC3CCCO3)c3ccccc3n2)nc1 (stereo not given) do in these assays?
SF-1 inh: 1

What do the screens show for `O=C(c1cccc(COc2ccc(Cl)cc2Cl)c1)N1CCN(c2ccccn2)CC1`?
SF-1 inh: -76

How did CCC(C)(C)n1nnnc1C(c1cccc(C#N)c1)N1CCN(c2cccc(C)c2C)CC1 (stereo not given) do in these assays?
SF-1 inh: 8

How did c1cc(CNc2ccc3c(c2)OCO3)ccn1 do in these assays?
SF-1 inh: -7

How did O=C(NCc1ccco1)Nc1ccc(Br)cc1Cl do in these assays?
SF-1 inh: -60

What do the screens show for `CCOC(=O)C1CCN(C(=O)CN(c2cccc(OC)c2)S(=O)(=O)c2ccccc2)CC1`?
SF-1 inh: -1

Results for CNC(=O)NC(=O)COC(=O)CCCOc1ccc(OC)cc1 ?
SF-1 inh: 9

How did CCOc1ccc(S(=O)(=O)Nc2ccccc2C(=O)NCC2CCCO2)cc1 (stereo not given) do in these assays?
SF-1 inh: 10

How did N#CC1=C(N)C(C#N)(C#N)[C@H](c2ccncc2)[C@H]2CN(C(=O)OCc3ccccc3)CC=C12 do in these assays?
SF-1 inh: 48*

What do the screens show for `COc1ccc(C(=O)Nc2ccccc2-c2nnn(CC(=O)NCc3ccco3)n2)cc1`?
SF-1 inh: 8

Results for O=C(Nc1nc(-c2ccc(Cl)s2)cs1)c1ccncc1 ?
SF-1 inh: 63*

What do the screens show for `Cc1cccc2cc(C#N)c(SCC(=O)N3CC(=O)Nc4ccccc43)nc12`?
SF-1 inh: 64*

How did c1ccc(-c2nc3ccccc3s2)nc1 do in these assays?
SF-1 inh: -60

How did CN=c1scc(C)n1/N=C/c1ccc(O)cc1 do in these assays?
SF-1 inh: 25

What do the screens show for `CN(CC(=O)N1CCc2ccccc21)S(=O)(=O)c1cccc2cccnc12`?
SF-1 inh: 15

What do the screens show for `Cc1ccc2[nH]c3c(N4CCN(Cc5ccc6c(c5)OCO6)CC4)ncnc3c2c1`?
SF-1 inh: 73*

Results for O=C(NC1CCCCC1)c1cc2nc3c(c(C(F)(F)F)n2n1)CCCC3 ?
SF-1 inh: -50

What do the screens show for `Cc1ccc(-c2nnc(Nc3ccccc3)o2)cc1`?
SF-1 inh: 68*

Results for CN(c1ccc(C(=O)Nc2ccccc2C(F)(F)F)cc1)S(C)(=O)=O ?
SF-1 inh: -15

How did CCC(C)OC(=O)c1[nH]c2c(c1C)C(=O)CC(c1ccc(N(C)C)cc1)C2 (stereo not given) do in these assays?
SF-1 inh: -57

What do the screens show for `CS(=O)(=O)c1nc(-c2cccs2)cc(C(F)(F)F)n1`?
SF-1 inh: 70*

How did COCCn1c(C)cc(C(=O)COC(=O)C23CC4CC(CC(O)(C4)C2)C3)c1C do in these assays?
SF-1 inh: -77

How did COc1cc2c(cc1NC(=O)CN1C(=O)NC3(CCc4ccccc43)C1=O)oc1ccccc12 (stereo not given) do in these assays?
SF-1 inh: -3

How did Cc1cccc(-n2ncc3c(NCc4ccccc4)ncnc32)c1 do in these assays?
SF-1 inh: -82

Results for CCc1cc2c(=O)c(-c3nc4ccccc4[nH]3)coc2c(CN2CCCC(C)C2)c1O (stereo not given) ?
SF-1 inh: -3

How did c1ccc(N2CCN(c3nc(-c4ccccn4)nc4ccccc34)CC2)cc1 do in these assays?
SF-1 inh: 52*

What do the screens show for `COc1cccc(-n2nnnc2SCC(=O)Nc2cccc(C)n2)c1`?
SF-1 inh: 1

Results for CCOCC(=O)Nc1cccc(Br)c1 ?
SF-1 inh: -10

How did Cc1ccc(-c2csc(N3CCC(NS(=O)(=O)c4ccc5c(c4)OCCO5)CC3)n2)cc1 do in these assays?
SF-1 inh: 53*

What do the screens show for `CC(C)CC(NC=C1C(=O)OC(C)(C)OC1=O)C(=O)O` (stereo not given)?
SF-1 inh: 6

What do the screens show for `CCOC(=O)c1nnn(-c2nonc2N)c1COc1ccccc1`?
SF-1 inh: 6

What do the screens show for `Cc1cc(C)c2[nH]c(=O)c(C(c3nnnn3Cc3ccc4c(c3)OCO4)N3CCCCC3)cc2c1` (stereo not given)?
SF-1 inh: 12

Results for O=C(CSc1nnnn1C1CCCC1)Nc1cccc(NC(=O)c2ccco2)c1 ?
SF-1 inh: -3

How did CC1CCN(C(=O)C2Cc3ccccc3CN2S(=O)(=O)c2ccc(F)cc2)CC1 (stereo not given) do in these assays?
SF-1 inh: -6

Results for CCOC(=O)c1c(C)[nH]c(C(=O)COC(=O)C2CC2C)c1C (stereo not given) ?
SF-1 inh: -54

What do the screens show for `CCOC(=O)c1sc(-c2ccc(OC)cc2)cc1N`?
SF-1 inh: -62

How did c1ccn2c(SCc3cn4ccsc4n3)nnc2c1 do in these assays?
SF-1 inh: -71

How did O=C(Nc1nnc(C2CCCC2)s1)C1CCN(S(=O)(=O)c2ccc(Cl)cc2)CC1 do in these assays?
SF-1 inh: -1

What do the screens show for `CN(C(=O)c1cccc(N2C(=O)C3CC=CCC3C2=O)c1)C1CCCCC1` (stereo not given)?
SF-1 inh: -6

How did Cc1ccccc1-c1noc(-c2ccc(O)cc2)n1 do in these assays?
SF-1 inh: -33

Assay outcomes deposited in PubChem by The Scripps Research Institute Molecular Screening Center.
